This is an account of results in PubChem BioAssay (NCATS).

“And” between values parts separate entries of the source, which are not always exact repeats. Identical values can stand only once. Records with an inconclusive call do not appear. The source made the active and inactive calls. Unless noted, the call rests on the fitted dose curve; in most records, active means well fitted curve in the direction sought with a large enough effect; inconclusive means small, poorly fitted or top-dose-only effect, or another doubt; inactive means no such curve, though single readings can be large; an effect the other way counts as inactive or inconclusive.

The target in assay [1] is Calcium and integrin-binding protein 1 (Homo sapiens) (UniProt Q99828). The assay is described as follows: Primary qHTS for Identification of Calcium Integrin Binding Protein 1 (CIB1) Competitor (AID 1508620). In short, it runs like this: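 Fluorescence polarization competition: CIB1-GST (1 uM final) preincubated with compound 15 min at room temperature, then FITC-labeled alphaIIb peptide (100 nM final) added for another 15 min. Polarization read at Ex 480/Em 540.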

The target in assay [2] is Cytochrome P450 2D6 (Homo sapiens) (UniProt P10635). The assay is described as follows: Cytochrome P450 family 2 subfamily D member 6 (CYP2D6) small molecule antagonists: luciferase biochemical (cell-free) qHTS assay (AID 1645840; active means well fitted curve in the direction sought with a large enough effect in the repeat runs; an effect the other way counts as inactive or inconclusive; further: nearly all actives have a fitted effect of over 55% in size). Put shortly:
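P450-Glo luminescent screen: recombinant CYP2D6 enzyme–proluciferin substrate mix preincubated with compound 10 min at room temperature, then NADPH regeneration added for 1 h at room temperature. Detection reagent added for 20 min; luciferin light read as relative luminescence units.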
For orientation: Quantitative high-throughput screening tests each substance at several concentrations.

The target in assay [3] is Cytochrome P450 2C9 (Homo sapiens) (UniProt P11712). As to the kind of experiment: Cytochrome P450 family 2 subfamily C member 9 (CYP2C9) small molecule antagonists: luciferase biochemical (cell-free) qHTS assay (AID 1645842; active means well fitted curve in the direction sought with a large enough effect in the repeat runs; an effect the other way counts as inactive or inconclusive; further: nearly all actives have a fitted effect of over 55% in size). In short, it runs like this: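 Luminescence, after 20 min with luciferin detection reagent, reflected CYP2C9 turnover during a 1 h NADPH-driven reaction at 37C. Enzyme-substrate mix contained 0.4% bovine serum albumin and was preincubated with compound 10 min at room temperature.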

Assay [4] is described as follows: Primary qHTS for inhibitors of nuclear receptor binding SET domain protein 2 (NSD2) in an isogenic RCH-ACV NSD2 p.E1099K mutant (9B) (AID 1645876). Further: nearly all actives have a fitted effect of over 70% in size.
Assay [5] is described as follows: Primary qHTS for inhibitors of nuclear receptor binding SET domain protein 2 (NSD2) in an RCH-ACV wild type WT cells (2C) (AID 1645877). Further: nearly all actives have a fitted effect of over 70% in size.
Potency means the concentration at half of the fitted maximal effect.

Chain of Calcium and integrin-binding protein 1 (Homo sapiens) (Q99828 whole entry, looked up): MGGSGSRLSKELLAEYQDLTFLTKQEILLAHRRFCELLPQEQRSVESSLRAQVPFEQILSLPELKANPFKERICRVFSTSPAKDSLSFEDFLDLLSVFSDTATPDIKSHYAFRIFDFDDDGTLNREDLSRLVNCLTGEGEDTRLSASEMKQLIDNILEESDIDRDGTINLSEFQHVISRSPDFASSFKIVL
Chain of Cytochrome P450 2C9 (Homo sapiens) (P11712 whole entry, looked up): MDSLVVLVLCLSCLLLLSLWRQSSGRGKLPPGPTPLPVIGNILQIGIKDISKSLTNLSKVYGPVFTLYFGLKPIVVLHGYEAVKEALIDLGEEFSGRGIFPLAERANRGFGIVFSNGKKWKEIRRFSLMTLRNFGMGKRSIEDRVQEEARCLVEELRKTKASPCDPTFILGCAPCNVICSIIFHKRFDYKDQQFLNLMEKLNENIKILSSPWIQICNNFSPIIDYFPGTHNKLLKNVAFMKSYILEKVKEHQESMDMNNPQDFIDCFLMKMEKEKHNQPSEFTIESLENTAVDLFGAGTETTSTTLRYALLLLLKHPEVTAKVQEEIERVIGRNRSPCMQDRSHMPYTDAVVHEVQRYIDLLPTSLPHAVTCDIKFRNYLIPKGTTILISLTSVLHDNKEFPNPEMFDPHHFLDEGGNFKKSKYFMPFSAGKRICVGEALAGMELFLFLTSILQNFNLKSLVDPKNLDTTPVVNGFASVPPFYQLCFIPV
Chain of Cytochrome P450 2D6 (Homo sapiens) (P10635 whole entry, looked up): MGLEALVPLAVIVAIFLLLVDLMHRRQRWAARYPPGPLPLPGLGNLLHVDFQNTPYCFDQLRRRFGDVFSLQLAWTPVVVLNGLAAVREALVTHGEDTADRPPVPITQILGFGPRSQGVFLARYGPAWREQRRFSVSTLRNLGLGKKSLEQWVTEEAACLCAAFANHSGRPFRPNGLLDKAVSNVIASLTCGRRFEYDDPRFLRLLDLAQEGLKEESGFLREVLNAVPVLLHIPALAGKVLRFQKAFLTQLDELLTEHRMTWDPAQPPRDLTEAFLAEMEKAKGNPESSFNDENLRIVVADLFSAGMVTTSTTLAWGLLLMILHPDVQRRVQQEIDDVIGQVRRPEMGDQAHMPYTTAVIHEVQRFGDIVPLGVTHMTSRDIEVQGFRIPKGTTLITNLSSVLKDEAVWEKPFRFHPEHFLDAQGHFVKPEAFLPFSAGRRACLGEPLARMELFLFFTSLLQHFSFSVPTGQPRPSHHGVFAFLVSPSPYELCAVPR

Regarding `CN(C)C(=O)Nc1cccc(-c2ccc(N(C)C)cc2)c1`, the Potency entry in assay [1], in assay [4] and in assay [5] was “inactive” in each case. Besides, the Potency in assay [2] was 21.3 µM (active); in assay [3], 23.9 µM (active).
Turning to `COc1cc2nc(C3CC3)nc(N3CCN(c4ccccc4OC)CC3)c2cc1OC`, the Potency entry in assay [1] was “inactive”. For the same compound, the Potency in assay [2] is 21.3 µM (active); in assay [3], 13.5 µM (active); in assay [4], 16.3 µM (active); in assay [5], 12.9 µM (active).
`Cc1cc(C(=O)Nc2cc(Nc3ccc4c(/C=C/c5ccccn5)n[nH]c4c3)ccc2F)n(C)n1`: in assay [1], the Potency entry was “inactive”. Further, the Potency in assay [2] was 7.56 µM (active); in assay [3], 4.25 µM (active); in assay [4] it was 7.28 µM (active) and 7.42 µM (active); in assay [5] it was 9.16 µM (active) and 7.42 µM (active).
With `CC1=C(C(=O)OC2CCCCC2)C(c2ccc([N+](=O)[O-])cc2)C2=C(CC(C)(C)CC2=O)N1` (stereo not given), the Potency in assay [1] was 17.8 µM (active); in assay [2], 21.3 µM (active); in assay [3], 12 µM (active). The Potency entry in assay [4] and in assay [5] was “inactive” each time.
As for `CC(=O)c1ccc2c(c1)[C@H](NC(=O)c1ccc(F)c(Cl)c1)[C@H](O)C(C)(C)O2`, the Potency result in assay [1], in assay [4] and in assay [5] was “inactive” in each case. For the same compound, the Potency in assay [2] is 0.674 µM (active); in assay [3] it was 2.68 µM (active).
Consider `O=C(NC1CCN(CCCCC2(C(=O)NCC(F)(F)F)c3ccccc3-c3ccccc32)CC1)c1ccccc1-c1ccc(C(F)(F)F)cc1`, for which the Potency result in assay [1] is “inactive”. Besides, the Potency in assay [2] is 1.07 µM (active); in assay [3], 15.1 µM (active); in assay [4], 2.9 µM (active); in assay [5] it was 2.9 µM (active).
For `Cc1csc2c(N[C@@H](C)CN3CCN(S(=O)(=O)c4ccc(Cl)c(Cl)c4)CC3)ncnc12`, the Potency entry in assay [1] was “inactive”. Moreover, the Potency in assay [2] is 0.425 µM (active); in assay [3] it was 6.01 µM (active); in assay [4], 2.9 µM (active); in assay [5] it was 8.17 µM (active).
Consider `Cc1nc(C(=O)N2CCC[C@H]2Cc2nnc(-c3ccccc3)o2)c(-c2ccccc2F)s1`, for which the Potency result in assay [1], in assay [2], in assay [4] and in assay [5] was “inactive” throughout. In assay [3], the Potency is 10.7 µM (active).
`CCCCNc1ncc(C(=O)NCc2ccc(-n3ccnc3)cc2)c(NC2CCC(O)CC2)n1` (stereo not given): the Potency entry in assay [1] is “inactive”. Moreover, the Potency was 0.674 µM (active) in assay [2], 0.849 µM (active) in assay [3], 5.78 µM (active) in assay [4] and 4.59 µM (active) in assay [5].
Turning to `COc1cc2c(cc1-c1c(C)noc1C)ncc1[nH]c(=O)n(C(C)c3ccccn3)c12` (stereo not given), the Potency entry in assay [1] and in assay [2] was “inactive” each time. In addition, the Potency in assay [3] was 5.35 µM (active); in assay [4], 0.325 µM (active); in assay [5], 0.325 µM (active).
On to `Cc1cc(NC(=O)c2cccc(NC(=O)/C=C/CN(C)C)c2)ccc1Nc1nccc(-c2cccnc2)n1`, for which the Potency entry in assay [1] is “inactive”. In addition, the Potency in assay [2] is 10.7 µM (active); in assay [3], 16.9 µM (active); in assay [4], 4.61 µM (active); in assay [5], 4.59 µM (active).
`CCCN1CCC=C(c2cc(-c3ccc(C)cc3)no2)C1`: the Potency entry in assay [1], in assay [3], in assay [4] and in assay [5] was “inactive” in each case. For the same compound, the Potency in assay [2] was 2.68 µM (active).
In the case of `COc1ccc(NC(=O)c2ccc(-c3ccc(-c4nnc(C)o4)cc3C)cc2)cc1N1CCN(C)CC1`, the Potency result in assay [1] is “inactive”. Also, the Potency in assay [2] was 30.1 µM (active); in assay [3], 19 µM (active); in assay [4] it was 20.5 µM (active); in assay [5], 10.3 µM (active).
Regarding `O=C(NCCCCN1CCN(c2cccc(Cl)c2Cl)CC1)c1cc2ccccc2s1`, the Potency result in assay [1] was “inactive”. In addition, the Potency in assay [2] is 0.301 µM (active); in assay [3], 3.79 µM (active); in assay [4] it was 20.5 µM (active); in assay [5], 23 µM (active).
Regarding `Cc1cc(NC(=O)NCCN2CCC(O)(Cc3ccccc3)CC2)c2ccccc2n1`, the Potency entry in assay [1], in assay [3], in assay [4] and in assay [5] was “inactive” throughout. Also, in assay [2], the Potency was 8.49 µM (active).
In the case of `CC(C)(C)Sc1c(CC(C)(C)C(=O)O)n(Cc2ccc(Cl)cc2)c2ccc(OCc3ccc4ccccc4n3)cc12`, the Potency entry in assay [1], in assay [2], in assay [4] and in assay [5] was “inactive” each time. In assay [3], the Potency was 1.69 µM (active).
Regarding `COCc1c(Cl)ccc2c1CC[C@H]2c1ncc[nH]1`, the Potency result in assay [1], in assay [4] and in assay [5] was “inactive” each time. Further, the Potency is 1.9 µM (active) in assay [2] and 21.3 µM (active) in assay [3].
For `O=C(Nc1ccc(Cl)cc1)c1ccccc1NCc1ccncc1`, the Potency entry in assay [1] was “inactive”. The Potency in assay [2] was 0.169 µM (active); in assay [3], 0.0379 µM (active); in assay [4], 10.3 µM (active); in assay [5], 18.3 µM (active).
`C[C@H](Oc1cc(-n2cnc3ccc(CN4CCN(C)CC4)cc32)sc1C(N)=O)c1ccccc1C(F)(F)F`: the Potency entry in assay [1] is “inactive”. Further, the Potency is 21.3 µM (active) in assay [2], 6.74 µM (active) in assay [3], 1.15 µM (active) in assay [4] and 1.29 µM (active) in assay [5].
As to `O=C(NC1(c2ccccc2)CC1)c1c(CN2CCC(N3CCCCC3)CC2)c(-c2cccc(C(F)(F)F)c2)nc2cc(Br)ccc12`, the Potency entry in assay [1] was “inactive”. The Potency in assay [2] was 4.77 µM (active); in assay [3] it was 23.9 µM (active); in assay [4], 12.9 µM (active); in assay [5], 10.3 µM (active).
Turning to `CN1CCC(c2cn(C)c3ccc(OS(=O)(=O)c4c(F)cccc4F)cc23)CC1`, in assay [1], the Potency result was “inactive”. Also, the Potency in assay [2] is 12 µM (active); in assay [3], 9.52 µM (active); in assay [4], 18.3 µM (active); in assay [5], 23 µM (active).
`CC(C)c1noc(C2CCN(c3ncnc(Nc4ccc(S(C)(=O)=O)cc4F)c3[N+](=O)[O-])CC2)n1`: the Potency result in assay [1], in assay [2], in assay [3], in assay [4] and in assay [5] was “inactive” in each case.
Take `COc1ccc(N2CCN(C(=O)c3cc4c(s3)-c3ccccc3S(=O)(=O)C4)CC2)cc1`: the Potency entry in assay [1], in assay [2], in assay [4] and in assay [5] was “inactive” throughout. Further, the Potency in assay [3] was 10.7 µM (active).
Consider `Cn1cc(-c2ccc(S(=O)(=O)n3ccc(/C=C/C(=O)Nc4ccccc4N)c3)cc2)cn1`, for which the Potency entry in assay [1] is “inactive”. The Potency in assay [2] was 2.68 µM (active); in assay [3] it was 0.849 µM (active); in assay [4] it was 649 nM (active) and 934 nM (active); in assay [5], 649 nM (active) and 833 nM (active).
